Only some compounds are listed: those with a hit (about 1.8% of all), similar ones and a draw of the others.
PME-1 inh – PME-1 inhibitors via competitive probe labeling, primary screen, biochemical, fluorescence polarization, FP-Rh probe, HTS; inhibition, % at 5.9 µM; recombinant PME-1; 320,000 tested, 0.53% active; Protein phosphatase methylesterase 1 (Homo sapiens), Q9Y570;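 active = inhibition above the campaign mean of all compounds plus 3 SD, cut at about 26% in these data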;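 note: competitive labeling of PME-1 active site by serine hydrolase directed probe; 0% = PME-1 with DMSO and 100% = wells lacking PME-1 enzyme; inhibitors block probe labeling so polarization falls and inhibition rises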
GSTO1 counter – inhibitors of recombinant GSTO1, primary screen, counter-screen for RBBP9 inhibitor project, biochemical, fluorescence polarization; Glutathione S-transferase omega-1 (Homo sapiens), P78417; activity-based probe fluorescence polarization; inhibition, % at 5.96 µM; 300,000 tested, 1.1% active;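 active = inhibition above the campaign mean inhibition plus 3 SD, cut at about 35% in these data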;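 note: 0% = GSTO1-1 with DMSO and 100% = wells lacking GSTO1-1 enzyme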
Target sequence (P78417 whole entry, looked up): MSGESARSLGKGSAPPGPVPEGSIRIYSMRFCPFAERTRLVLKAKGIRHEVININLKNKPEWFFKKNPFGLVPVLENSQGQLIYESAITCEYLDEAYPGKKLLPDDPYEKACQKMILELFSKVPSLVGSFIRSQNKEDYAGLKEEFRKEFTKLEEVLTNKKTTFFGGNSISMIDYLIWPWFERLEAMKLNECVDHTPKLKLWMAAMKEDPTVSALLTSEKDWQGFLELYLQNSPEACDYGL
LYPLA1 counter – LYPLA1 inhibitors, primary screen, counter-screen for PME1 inhibitor project, biochemical, fluorescence polarization, FP-Rh probe ABPP; recombinant LYPLA1; inhibition, % at 5.9 µM; 320,000 tested, 0.16% active; AID 2174, 2009;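 active = inhibition above the mean of all tested compounds plus 3 SD, set per campaign, cut at about 14% in these data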;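 note: inhibitors block serine hydrolase probe labeling of LYPLA1 so polarization falls; 0% = enzyme with DMSO and 100% = wells lacking LYPLA1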
Fam108B inh – mouse Fam108B serine hydrolase inhibitors, primary screen, counter-screen for RBBP9 inhibitor project, biochemical, fluorescence polarization; recombinant Fam108B, FP-Rh probe fluorescence polarization; inhibition, % at 9.51 µM; 300,000 tested, 0.33% active;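 active = inhibition above the screen mean inhibition plus 3 SD, computed separately per campaign, cut at about 18% in these data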;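 note: inhibitors lower polarization as less probe binds the enzyme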
LYPLA2 counter – LYPLA2 inhibitors, primary screen, counter-screen for PME1 inhibitor project, biochemical, fluorescence polarization, FP-Rh probe ABPP | Acyl-protein thioesterase 2 (Homo sapiens), O95372 | recombinant LYPLA2 | inhibition, % at 5.9 µM | 320,000 tested, 0.38% active;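 active = inhibition above the screen-wide mean plus 3 SD, limit set per campaign, cut at about 26% in these data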;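 note: 0% = LYPLA2 with DMSO and 100% = wells lacking LYPLA2 enzyme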
Target sequence (O95372 whole entry, looked up): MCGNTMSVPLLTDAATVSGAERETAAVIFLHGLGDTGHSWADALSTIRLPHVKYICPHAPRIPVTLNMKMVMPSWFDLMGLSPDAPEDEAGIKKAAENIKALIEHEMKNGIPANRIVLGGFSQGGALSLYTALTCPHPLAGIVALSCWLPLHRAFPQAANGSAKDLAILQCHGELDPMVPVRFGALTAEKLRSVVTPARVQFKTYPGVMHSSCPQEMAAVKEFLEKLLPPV
PAD4 inh – human PAD4 inhibitors, primary screen, biochemical, fluorescence polarization, 1536-well format | AID 485272, 2010 | 330,000 tested, 0.41% active | recombinant PAD4, RCA probe fluorescence polarization | Protein-arginine deiminase type-4 (Homo sapiens), Q9UM07 | inhibition, % at 6.36 µM;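 active = percent inhibition above a cutoff equal to the mean of all tested compounds plus 3 SD, cut at about 15% in these data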;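 note: 0% = PAD4 with RCA probe and DMSO and 100% = probe without PAD4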
PAD4 confirm – human PAD4 inhibitors, confirmation, biochemical, fluorescence polarization. shares compounds with PAD4 inh. recombinant PAD4, RCA probe fluorescence polarization. inhibition, % at 6.36 µM. 1,200 tested, 28% active. AID 488796, 2010;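 active = mean inhibition across replicates above the hit cutoff set by the earlier primary screen, cut at about 15% in these data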;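 note: inhibitors block active-site labeling by the probe so polarization falls; 0% = PAD4 with probe and DMSO and 100% = probe without PAD4 enzyme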
The depositor's hits bear a star; ! = repeats disagree.

How did CC1CCN(c2ccc(/C=N\Nc3nncn3N)cc2[N+](=O)[O-])CC1 do in these assays?
PME-1 inh: 10; GSTO1 counter: 18; LYPLA1 counter: -1; Fam108B inh: 4; LYPLA2 counter: 5; PAD4 inh: 30*; PAD4 confirm: -7

Results for O=C(CC12CC3CC(CC(C3)C1)C2)Nc1cccc2ncccc12 ?
PME-1 inh: -1; GSTO1 counter: 1; LYPLA1 counter: 3; Fam108B inh: 5; LYPLA2 counter: -1; PAD4 inh: -10

Results for O=C1CCCN1CCC1CCN(C2CC(=O)N(Cc3ccc(N4CCCC4=O)cc3)C2=O)CC1 (stereo not given) ?
PME-1 inh: 2; GSTO1 counter: -3; LYPLA1 counter: -1; Fam108B inh: 3; LYPLA2 counter: -1; PAD4 inh: -5

What do the screens show for `COc1ccc(CCN2C(=O)CC(Cc3ccccc3)C2=O)cc1OC` (stereo not given)?
PME-1 inh: -8; GSTO1 counter: 6; LYPLA1 counter: 1; Fam108B inh: 2; LYPLA2 counter: 7; PAD4 inh: 5

What do the screens show for `COc1ccc(CCNC(=O)CCCOc2ccc(C)cc2)cc1OC`?
PME-1 inh: -3; GSTO1 counter: -3; LYPLA1 counter: 1; Fam108B inh: -2; LYPLA2 counter: 3; PAD4 inh: 3

How did NC(=O)C1CC(=O)N(c2ccc(OCC(=O)Nc3ccc(F)cc3)cc2)C1 (stereo not given) do in these assays?
PME-1 inh: 7; LYPLA1 counter: 3; LYPLA2 counter: 8; PAD4 inh: 13

Results for COCCNC(=O)/C(C#N)=C/c1ccc(O)c([N+](=O)[O-])c1 ?
PME-1 inh: 0; GSTO1 counter: 11; LYPLA1 counter: 0; Fam108B inh: 0; LYPLA2 counter: 2; PAD4 inh: -1

What do the screens show for `COc1cccc(-c2cc(=O)[nH][nH]2)c1`?
PME-1 inh: -1; GSTO1 counter: 17; LYPLA1 counter: -1; Fam108B inh: -4; LYPLA2 counter: 0; PAD4 inh: 38*; PAD4 confirm: -5

Results for CN(Cc1cccnc1)C(=O)c1cc(COc2ccc3c(c2)CCCC3)on1 ?
PME-1 inh: -2; GSTO1 counter: -2; LYPLA1 counter: 0; Fam108B inh: -4; LYPLA2 counter: 8; PAD4 inh: 1

How did COc1ccc(-n2nc(C(=O)NCC3CCCO3)c3ccccc3c2=O)cc1 (stereo not given) do in these assays?
PME-1 inh: -3; GSTO1 counter: 14; LYPLA1 counter: 1; Fam108B inh: 1; LYPLA2 counter: 1; PAD4 inh: -3

How did O=C(COc1coc(CN2CCN(c3ccccc3)CC2)cc1=O)NC1CCCC1 do in these assays?
PME-1 inh: -2; GSTO1 counter: -1; LYPLA1 counter: -1; Fam108B inh: 0; LYPLA2 counter: -1; PAD4 inh: -5

Results for CCOC(=O)c1c(C)[nH]c(C2=NNC(=NC3CC3)SC2)c1C ?
PME-1 inh: 0; GSTO1 counter: 11; LYPLA1 counter: -1; Fam108B inh: 4; LYPLA2 counter: 6; PAD4 inh: 17*; PAD4 confirm: 12

How did O=C(c1ccc2c(c1)OCO2)C1CCCN(C(=O)C2CCOCC2)C1 (stereo not given) do in these assays?
PME-1 inh: 1; GSTO1 counter: 1; LYPLA1 counter: 6; Fam108B inh: -3; LYPLA2 counter: 5; PAD4 inh: 3

How did N=C(N)SCP(=O)(c1ccccc1)c1ccccc1 do in these assays?
PME-1 inh: 3; GSTO1 counter: -7; LYPLA1 counter: 0; Fam108B inh: 1; LYPLA2 counter: 2; PAD4 inh: 17*; PAD4 confirm: 15*

How did O=C(COC(=O)c1ccc([N+](=O)[O-])cc1)Nc1ccccc1C(=O)NC1CC1 do in these assays?
PAD4 inh: 1

What do the screens show for `CCn1c(=NC(=O)CSC(C)=O)sc2cc(F)ccc21`?
PME-1 inh: -8; GSTO1 counter: -13; LYPLA1 counter: -2; Fam108B inh: 1; LYPLA2 counter: -2; PAD4 inh: 16*; PAD4 confirm: 4

Results for CCOc1ccc(N)c(SSc2cc(OCC)ccc2N)c1 ?
PME-1 inh: -9; GSTO1 counter: 23; LYPLA1 counter: 1; Fam108B inh: -3; LYPLA2 counter: -8; PAD4 inh: 26*; PAD4 confirm: 31*

Results for Cc1cc(Cl)ccc1OCC(=O)OCC(=O)c1c(N)n(C)c(=O)n(C)c1=O ?
PME-1 inh: -3; LYPLA1 counter: -2; LYPLA2 counter: -5; PAD4 inh: 27*; PAD4 confirm: 6

Results for COc1cc(-c2nc(C(=O)NC3CCCCC3)cc3c2[nH]c2ccccc23)cc(OC)c1OC ?
PME-1 inh: -20; GSTO1 counter: -18; LYPLA1 counter: -15; Fam108B inh: -20; LYPLA2 counter: -26; PAD4 inh: 16*; PAD4 confirm: 16*

What do the screens show for `O=C(NC1CCCCC1)C(c1cccs1)N(CCCN1CCOCC1)C(=O)c1ccc(-c2ccccc2)[nH]1` (stereo not given)?
PME-1 inh: 0; GSTO1 counter: 0; LYPLA1 counter: 0; Fam108B inh: -3; LYPLA2 counter: 1; PAD4 inh: 63*; PAD4 confirm: -5

How did O=C(COc1cccnc1[N+](=O)[O-])Nc1ccc(S(=O)(=O)N2CCOCC2)cc1 do in these assays?
PME-1 inh: 2; GSTO1 counter: 5; LYPLA1 counter: 2; Fam108B inh: -7; LYPLA2 counter: 10; PAD4 inh: -5

Results for CC(CCc1ccccc1)NC(=O)CNC(=O)COc1ccccc1 (stereo not given) ?
PME-1 inh: -3; GSTO1 counter: 11; LYPLA1 counter: -3; Fam108B inh: 0; LYPLA2 counter: 10; PAD4 inh: 30*; PAD4 confirm: -2

What do the screens show for `CC(Cc1n[nH]c(=S)n1N)c1ccccc1` (stereo not given)?
PME-1 inh: -2; GSTO1 counter: 5; LYPLA1 counter: -4; Fam108B inh: -2; LYPLA2 counter: 1; PAD4 inh: 3

What do the screens show for `COc1ccc(C(C)NC(=O)c2ccc([N+](=O)[O-])cc2)cc1OC` (stereo not given)?
PME-1 inh: 0; GSTO1 counter: 7; LYPLA1 counter: -2; Fam108B inh: 2; LYPLA2 counter: 5; PAD4 inh: 3

How did COc1ccc(NS(=O)(=O)c2cccc(C(=O)OCC(=O)c3c(N)n(C)c(=O)n(C)c3=O)c2)cc1 do in these assays?
PAD4 inh: -7

Source: PubChem (The Scripps Research Institute Molecular Screening Center)
